Experiment [1] concerns the target Paired box protein Pax-6 (Homo sapiens) (UniProt P26367). The experiment is described as follows: ATG_Pax6_CIS: Attagene CIS-FACTORIAL HepG2 Assay for human Paired Box 6 (PAX6) (AID 2282956). The conditions noted are these: HepG2 CIS-FACTORIAL PAX6 reporter transcription, RNA readout; actives raise or lower the signal. An outline of the steps:
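Fluorescent RT-PCR products separated by capillary electrophoresis report PAX6-linked promoter mRNA in HepG2 cells 24 h post-dose. Curves fitted bidirectionally, DMSO as negative control.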

Experiment [2] can be described thus: ATG_PXRE_CIS: Attagene CIS-FACTORIAL HepG2 Assay for human Pregnane X Receptor Element (PXRE) (AID 2282957). To be noted: HepG2 Attagene CIS-FACTORIAL PXRE reporter, mRNA; actives raise or lower the signal. An outline of the steps: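 Endogenous transcription factor activity in HepG2 was gauged through induction of reporter mRNA driven by a cis-regulating promoter element, sampled 24 h post-treatment. Activity was fitted in both directions against DMSO negative control.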

The nature of experiment [3]: ATG_PPRE_CIS: Attagene CIS-FACTORIAL HepG2 Assay for human Peroxisome Proliferator-activated Response Element (PPRE) (AID 2282958). The conditions noted are these: HepG2 PPRE cis-element reporter, Attagene transcription factor profiling; actives raise or lower the signal. An outline of the steps: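 Cells are first transfected transiently with the multiplexed reporter library, then dosed for 24 h. Total RNA is reverse-transcribed, amplified, fluorescently end-labeled and HpaI-cut before capillary electrophoresis; activity is fitted bidirectionally against DMSO controls.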

The nature of experiment [4]: ATG_RORE_CIS: Attagene CIS-FACTORIAL HepG2 Assay for human RAR-related Orphan Receptor Element (RORE) (AID 2282959). The conditions noted are these: HepG2 Attagene cis-factorial RORE reporter, mRNA; actives raise or lower the signal. In outline: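 Cells were HepG2 carrying transfected cis-regulated reporter constructs, dosed for 24 hours. Total RNA was reverse-transcribed and reporter cDNA amplified, fluorescently labeled and sized by capillary electrophoresis. Activity was fitted bidirectionally relative to DMSO.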

The nature of experiment [5]: ATG_Sox_CIS: Attagene CIS-FACTORIAL HepG2 Assay for human SRY-box transcription factor (SOX) (AID 2282960). The conditions noted are these: HepG2 Attagene cis-factorial SOX reporter, mRNA; actives raise or lower the signal. An outline of the steps: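 Transient MRTU transfection of HepG2; 24 h compound incubation; TriZol RNA, oligo(dT) RT, PCR, 6-FAM primer extension, HpaI cut, CE. Bidirectional fit, DMSO = baseline.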

In experiment [6] the target is Transcription factor Sp1 (Homo sapiens) (UniProt P08047). The experiment is described as follows: ATG_Sp1_CIS: Attagene CIS-FACTORIAL HepG2 Assay for human Specificity Protein 1 (Sp1) (AID 2282961). The conditions noted are these: HepG2 Sp1 cis-reporter transcription, actives raise or lower the signal. In outline: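 Endogenous Sp1 activity was gauged in human liver HepG2 cells bearing transfected reporter units under a cis-regulating promoter. After 24 h dosing, reporter mRNA was quantified by RT-PCR with capillary electrophoresis, and activity fitted bidirectionally versus DMSO.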
Chain of Transcription factor Sp1 (Homo sapiens) (P08047 whole entry, looked up): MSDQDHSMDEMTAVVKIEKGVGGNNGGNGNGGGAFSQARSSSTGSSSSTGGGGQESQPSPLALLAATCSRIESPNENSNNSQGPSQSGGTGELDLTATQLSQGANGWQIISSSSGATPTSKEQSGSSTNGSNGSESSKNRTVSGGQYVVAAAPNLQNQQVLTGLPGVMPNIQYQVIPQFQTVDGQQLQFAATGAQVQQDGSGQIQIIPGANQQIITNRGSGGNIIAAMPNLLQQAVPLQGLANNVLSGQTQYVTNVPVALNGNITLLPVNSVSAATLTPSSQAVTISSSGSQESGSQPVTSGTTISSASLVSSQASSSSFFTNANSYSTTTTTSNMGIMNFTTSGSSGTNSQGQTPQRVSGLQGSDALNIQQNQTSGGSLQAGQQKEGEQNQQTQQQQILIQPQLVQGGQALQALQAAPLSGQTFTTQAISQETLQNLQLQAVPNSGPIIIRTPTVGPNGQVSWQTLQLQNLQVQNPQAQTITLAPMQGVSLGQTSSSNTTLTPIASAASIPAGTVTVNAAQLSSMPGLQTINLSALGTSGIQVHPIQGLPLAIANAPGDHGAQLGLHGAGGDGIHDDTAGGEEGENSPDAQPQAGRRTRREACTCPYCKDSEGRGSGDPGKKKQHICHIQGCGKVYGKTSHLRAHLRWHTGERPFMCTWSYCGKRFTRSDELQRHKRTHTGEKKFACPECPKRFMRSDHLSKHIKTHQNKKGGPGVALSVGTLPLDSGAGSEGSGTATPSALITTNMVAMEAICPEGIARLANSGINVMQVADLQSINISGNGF

Experiment [7] is described as follows: ATG_SREBP_CIS: Attagene CIS-FACTORIAL HepG2 Assay for human Sterol Regulatory Element Binding (SREBP) (AID 2282962). To be noted: HepG2 Attagene cis-factorial SREBP reporter, mRNA; actives raise or lower the signal. In outline:
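Endogenous factor activity is measured in HepG2 through multiplexed reporter units under cis-element control. Following a 24 h incubation, reporter transcripts are reverse-transcribed, PCR-amplified and sized by capillary electrophoresis; activity is fitted in both directions relative to DMSO.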

Experiment [8] addresses Signal transducer and activator of transcription 3 (Homo sapiens) (UniProt P40763). The experiment is described as follows: ATG_STAT3_CIS: Attagene CIS-FACTORIAL HepG2 Assay for human Signal Transducer and Activator of Transcription 3 (STAT3) (AID 2282963). To be noted: HepG2, Attagene cis-factorial STAT3 reporter transcription; actives raise or lower the signal. An outline of the steps: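 Cis-factorial format: endogenous transcription factors in HepG2 drive transfected reporter units. After 24 h treatment, reporter RNA was reverse-transcribed, amplified, FAM-labelled and HpaI-digested before CE analysis; activity scored in both directions against DMSO.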

Experiment [9] can be described thus: ATG_TCF_b_cat_CIS: Attagene CIS-FACTORIAL HepG2 Assay for human T-Cell-Factor with beta-catenin (TCF/b-cat) (AID 2282965). To be noted: HepG2 TCF/beta-catenin cis-reporter transcription, actives raise or lower the signal. An outline of the steps: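 Endogenous transcription factor activity is captured through cis-promoter reporter constructs transiently introduced into human HepG2 liver cells. Induced reporter mRNA is measured after 24 h and fitted bidirectionally relative to DMSO.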

Experiment [10] in a line: ATG_TAL_CIS: Attagene CIS-FACTORIAL HepG2 Assay for human TAL Basal Promoter (AID 2282966).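 Note: background control endpoint measuring basal TAL promoter reporter mRNA not a specific factor.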 To be noted: HepG2 Attagene cis-factorial TAL promoter reporter; actives raise or lower the signal. An outline of the steps: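 Endogenous transcription-factor activity is sensed in HepG2 cells through transfected cis-promoter reporter constructs. After 24 h dosing, reporter transcripts are quantified by RT-PCR and capillary electrophoresis. Gain or loss of signal is fitted relative to DMSO.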

Experiment [11] is described as follows: ATG_VDRE_CIS: Attagene CIS-FACTORIAL HepG2 Assay for human Vitamin D Receptor Element (VDRE) (AID 2282968). The conditions noted are these: HepG2 VDRE cis-reporter transcription, actives raise or lower the signal. In outline:
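Measures endogenous factor activity through cis-element-driven reporter transcripts in transiently transfected HepG2. Cells are treated 24 h; reporter mRNA is quantified by RT-PCR and capillary electrophoresis; fitting is bidirectional.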

The target in experiment [12] is Estrogen receptor (Homo sapiens) (UniProt P03372). The experiment can be described thus: ATG_ERa_TRANS: Attagene TRANS-FACTORIAL HepG2 Assay for human Estrogen Receptor alpha (ERa) (AID 2282970; active = hit-call score of the fitted dose curve at least 0.9, where 1 is the maximum). The conditions noted are these: HepG2 Attagene TRANS ERa GAL4 reporter, mRNA. An outline of the steps:
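Transfected HepG2 cells carrying GAL4-UAS-driven reporter units were dosed for 24 hours. Total RNA was reverse-transcribed, reporter sequences PCR-amplified, FAM-labelled, HpaI-digested and resolved by capillary electrophoresis. Increases over DMSO control defined activity.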

The target of experiment [13] is Steroid hormone receptor ERR1 (Homo sapiens) (UniProt P11474). The experiment is described as follows: ATG_ERRa_TRANS: Attagene TRANS-FACTORIAL HepG2 Assay for human Estrogen-Related Receptor alpha (ERRa) (AID 2282971; active = hit-call score of the fitted dose curve at least 0.9, where 1 is the maximum). To be noted: HepG2 Attagene TRANS reporter, ERRa transactivation. In outline: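 HepG2 cells were transiently transfected with multiple GAL4-UAS reporter units, then dosed with compound for 24 h. Total RNA was reverse-transcribed, reporter cDNA PCR-amplified and fluorescently labelled, and fragments resolved by capillary electrophoresis; induction was compared with DMSO.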
Chain of Steroid hormone receptor ERR1 (Homo sapiens) (P11474 whole entry, looked up, the tested form may be a part): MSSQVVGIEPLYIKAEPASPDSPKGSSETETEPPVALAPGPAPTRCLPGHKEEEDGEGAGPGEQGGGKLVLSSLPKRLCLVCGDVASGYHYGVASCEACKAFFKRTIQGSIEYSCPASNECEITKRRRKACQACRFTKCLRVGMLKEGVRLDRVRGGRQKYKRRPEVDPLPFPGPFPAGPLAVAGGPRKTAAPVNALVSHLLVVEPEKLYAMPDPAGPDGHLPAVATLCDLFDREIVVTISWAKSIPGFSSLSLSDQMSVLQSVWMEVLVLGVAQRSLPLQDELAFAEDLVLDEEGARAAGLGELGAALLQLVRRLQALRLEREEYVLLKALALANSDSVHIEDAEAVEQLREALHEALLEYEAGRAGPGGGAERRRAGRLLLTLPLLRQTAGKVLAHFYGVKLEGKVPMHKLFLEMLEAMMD

Experiment [14] addresses X-box-binding protein 1 (Homo sapiens) (UniProt P17861). The experiment is described as follows: ATG_Xbp1_CIS: Attagene CIS-FACTORIAL HepG2 Assay for human X-box Binding Protein 1 (XBP1) (AID 2282972). The conditions noted are these: HepG2 XBP1 cis-element reporter, Attagene multiplex; actives raise or lower the signal. In outline: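 Multiplexed cis-reporter readout in transfected HepG2 liver cells. Exposure lasted 24 hours. Activity in either direction was fitted against DMSO as negative control and baseline.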

The nature of experiment [15]: ATG_M_19_TRANS: Attagene TRANS-FACTORIAL HepG2 Assay for M19 Transcription Factor (Internal Marker) (AID 2282974; active = hit-call score of the fitted dose curve at least 0.9, where 1 is the maximum). The conditions noted are these: HepG2 Attagene TRANS-FACTORIAL M19 internal marker reporter. An outline of the steps: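 Cells: human HepG2, transiently transfected with multiplexed reporter transcription units. Exposure: 24 h. Detection: RT-PCR of reporter mRNA with capillary electrophoresis. Analysis: gain-of-signal vs DMSO.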

The nature of experiment [16]: ATG_GAL4_TRANS: Attagene TRANS-FACTORIAL HepG2 Assay for GAL4 (Internal Marker) (AID 2282976; active = hit-call score of the fitted dose curve at least 0.9, where 1 is the maximum). The conditions noted are these: HepG2 Attagene TRANS GAL4 internal marker reporter. In outline: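 Fluorescence from capillary electrophoresis of labelled RT-PCR products quantifies reporter mRNA induction after 24 h dosing of HepG2 cells carrying transfected GAL4-UAS reporter transcription units. Vehicle DMSO serves as baseline.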

Experiment [17] in a line: ATG_TA_CIS: Attagene CIS-FACTORIAL HepG2 Assay for human TA Basal Promoter (AID 2282964). To be noted: HepG2 Attagene CIS-factorial TA basal promoter reporter; actives raise or lower the signal. In outline:
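Background internal-marker endpoint from a 52-component HepG2 cis-reporter panel. Cells treated 24 h; reporter transcripts quantified via RT-PCR and CE fluorescence against DMSO baseline.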

Experiment [18] is described as follows: ATG_TGFb_CIS: Attagene CIS-FACTORIAL HepG2 Assay for human Transforming Growth Factor (TGF) (AID 2282967). The conditions noted are these: HepG2 Attagene CIS TGFb reporter, mRNA transcription; actives raise or lower the signal. In outline: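 Liver HepG2 line, cis-factorial reporter panel, 24 h dosing. Quantitation: RT-PCR products labeled with 6-FAM, cut with HpaI, resolved by capillary electrophoresis; DMSO-referenced bidirectional analysis.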

Records with an inconclusive call do not appear. Active and inactive are the calls of the source. Rule for the calls, unless noted: active = hit-call score of the fitted dose curve at least 0.9, where 1 is the maximum; inactive = score below 0.9.

Chain of Paired box protein Pax-6 (Homo sapiens) (P26367 whole entry, looked up): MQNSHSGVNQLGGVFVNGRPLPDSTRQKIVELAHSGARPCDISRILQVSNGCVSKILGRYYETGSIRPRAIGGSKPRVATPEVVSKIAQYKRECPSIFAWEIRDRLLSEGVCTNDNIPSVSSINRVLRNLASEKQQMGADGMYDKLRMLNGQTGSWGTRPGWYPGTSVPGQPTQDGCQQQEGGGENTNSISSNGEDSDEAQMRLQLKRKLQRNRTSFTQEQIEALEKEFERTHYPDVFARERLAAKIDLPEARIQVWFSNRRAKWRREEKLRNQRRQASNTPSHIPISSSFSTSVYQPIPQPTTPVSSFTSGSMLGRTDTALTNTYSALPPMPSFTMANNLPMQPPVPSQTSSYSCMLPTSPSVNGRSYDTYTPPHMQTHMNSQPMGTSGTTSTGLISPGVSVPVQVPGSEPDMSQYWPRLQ
Chain of Signal transducer and activator of transcription 3 (Homo sapiens) (P40763 whole entry, looked up): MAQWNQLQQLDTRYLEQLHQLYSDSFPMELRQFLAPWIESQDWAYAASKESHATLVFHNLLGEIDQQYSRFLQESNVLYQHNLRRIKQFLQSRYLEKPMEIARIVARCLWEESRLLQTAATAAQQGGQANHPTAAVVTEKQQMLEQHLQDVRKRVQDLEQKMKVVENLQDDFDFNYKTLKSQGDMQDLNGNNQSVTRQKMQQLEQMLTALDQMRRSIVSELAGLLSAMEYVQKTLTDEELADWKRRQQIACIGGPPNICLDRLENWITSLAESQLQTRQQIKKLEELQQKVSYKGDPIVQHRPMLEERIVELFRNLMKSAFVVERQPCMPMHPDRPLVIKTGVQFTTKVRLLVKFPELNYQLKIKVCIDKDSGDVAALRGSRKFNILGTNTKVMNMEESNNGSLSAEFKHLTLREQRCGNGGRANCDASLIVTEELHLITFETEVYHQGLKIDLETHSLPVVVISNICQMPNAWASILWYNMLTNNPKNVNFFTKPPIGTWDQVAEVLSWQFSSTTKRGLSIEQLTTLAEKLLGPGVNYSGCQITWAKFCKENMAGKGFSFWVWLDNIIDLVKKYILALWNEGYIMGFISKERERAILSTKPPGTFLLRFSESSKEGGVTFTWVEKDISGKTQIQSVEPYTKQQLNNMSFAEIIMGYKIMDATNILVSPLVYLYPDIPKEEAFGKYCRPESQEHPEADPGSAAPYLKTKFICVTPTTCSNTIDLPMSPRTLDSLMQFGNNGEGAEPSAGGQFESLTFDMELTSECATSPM
Chain of X-box-binding protein 1 (Homo sapiens) (P17861 whole entry, looked up): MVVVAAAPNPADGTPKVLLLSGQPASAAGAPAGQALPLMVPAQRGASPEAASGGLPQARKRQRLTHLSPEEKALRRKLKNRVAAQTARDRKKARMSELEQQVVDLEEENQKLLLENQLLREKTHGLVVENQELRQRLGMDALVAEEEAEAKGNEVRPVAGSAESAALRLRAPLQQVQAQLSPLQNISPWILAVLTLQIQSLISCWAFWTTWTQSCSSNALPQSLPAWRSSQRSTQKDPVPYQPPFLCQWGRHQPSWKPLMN
Chain of Estrogen receptor (Homo sapiens) (P03372 whole entry, looked up, the tested form may be a part): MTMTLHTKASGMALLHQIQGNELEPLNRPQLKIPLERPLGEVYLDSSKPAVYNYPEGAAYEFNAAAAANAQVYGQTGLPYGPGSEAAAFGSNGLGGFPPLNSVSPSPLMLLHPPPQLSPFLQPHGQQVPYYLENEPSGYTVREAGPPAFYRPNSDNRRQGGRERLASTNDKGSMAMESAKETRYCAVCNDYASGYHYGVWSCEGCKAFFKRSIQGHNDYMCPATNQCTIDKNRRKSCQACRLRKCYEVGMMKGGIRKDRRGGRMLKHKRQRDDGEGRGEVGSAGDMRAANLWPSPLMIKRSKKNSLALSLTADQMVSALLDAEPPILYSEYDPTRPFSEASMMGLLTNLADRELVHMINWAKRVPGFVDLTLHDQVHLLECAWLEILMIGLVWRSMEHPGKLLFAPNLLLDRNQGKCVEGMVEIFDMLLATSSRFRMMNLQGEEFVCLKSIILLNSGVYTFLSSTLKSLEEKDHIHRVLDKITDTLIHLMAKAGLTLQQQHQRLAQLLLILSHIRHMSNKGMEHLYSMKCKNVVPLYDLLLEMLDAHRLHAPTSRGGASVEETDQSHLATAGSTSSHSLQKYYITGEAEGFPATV

Take `CC(C)(C)C1CCC(=O)CC1`: the molecule was classed as inactive in experiment [1], in experiment [2], in [3], in experiment [4], in [5] and in experiment [6]. The outcome in experiment [7], in [8], in experiment [9], in experiment [10], in experiment [11] and in experiment [12] was inactive. The outcome in [13], in experiment [14], in [15] and in experiment [16] was inactive.
On to `CCOC(=O)/C=C\C(=O)OCC`, for which the molecule was called inactive in experiment [1], in [2], in [4], in [5], in experiment [6] and in [7]. Moreover, the result in experiment [17], in experiment [9], in experiment [10], in [18], in experiment [11] and in experiment [12] was inactive. In addition, the call in experiment [13], in [14] and in experiment [15] was inactive. Besides, the AC50 (commonly the concentration at which the activity in the assay is half-maximal) in experiment [3] is 7.64 µM (active).
As to `CC/C=C\C/C=C\C/C=C\CCCCCCCC(=O)OC`, the call in [1], in [3], in [5], in experiment [7], in experiment [8] and in experiment [10] was inactive. The result in [11], in experiment [12], in experiment [14] and in experiment [16] was inactive. Besides, the AC50 was 7.37 µM (active) in experiment [2], 164 µM (active) in experiment [4], 128 µM (active) in [6] and 64.9 µM (active) in [9].
Turning to `CC(C)c1cc(C(C)C)cc(C(C)C)c1`, the AC50 in experiment [1] was 159 µM (active); in experiment [2], 52.1 µM (active); in experiment [5], 159 µM (active); in experiment [7], 100 µM (active); in experiment [9], 169 µM (active); in [11] it was 100 µM (active). Besides, the concentration at half-maximal activity (AC50) in experiment [12] is 58.9 µM (active). For the same molecule, the call in [3], in experiment [8], in experiment [10] and in experiment [14] was inactive.
`c1ccc(-c2nc3ccccc3[nH]2)cc1`: the result in experiment [1], in experiment [3], in experiment [5], in experiment [6], in experiment [7] and in [8] was inactive. Besides, the molecule was classed as inactive in experiment [9], in experiment [10], in experiment [18], in experiment [11], in [12] and in experiment [14]. Further, the molecule was called inactive in [16]. Besides, the AC50 in [2] was 27.4 µM (active).
As to `COC(C=C(C)CCC=C(C)C)OC`, the call in [1], in [3], in experiment [4], in experiment [5], in experiment [6] and in experiment [7] was inactive. The call in experiment [8], in experiment [9], in experiment [10], in experiment [18], in [12] and in experiment [14] was inactive. Further, the call in experiment [15] and in experiment [16] was inactive. The AC50 in experiment [2] is 21.7 µM (active); in [11] it was 76.7 µM (active).

(Values after PubChem BioAssay (EPA / NIEHS).)
